From PubChem
GalR3 antagonist – human GalR3 antagonism; 360,000 tested, 0.44% active; HEK293 GalR3-CNG cAMP membrane potential fluorescence; galR3 body fused to GalR1 C-terminus; inhibition, % at 3 µM; AID 651719;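 active means inhibition above the screen-wide average plus 3 SD, cut at about 13% in these data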;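 further: forskolin and galanin both at EC90 stimulate the cells; cAMP rise reported by CNG channel membrane potential dye signal; 0% = forskolin plus galanin with DMSO and 100% = forskolin alone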
COUP-TFII inh – inhibitors of human COUP-TFII (NR2F2); HEK293T NGFI-A luciferase reporter, luminescence; inhibition, % at 8.6 µM; 370,000 tested, 0.7% active;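 active means inhibition above a per-plate cutoff, mean inhibition of test wells between control levels plus 3 SD, cut at about 38% in these data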;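 further: cells cotransfected with COUP-TFII expression vector driving the NGFI-A reporter; 0% = median of COUP-TF2 test wells and 100% = reporter-only cells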
SRC3 inh – human NCOA3 inhibition. Q9Y6Q9. HEK293 GAL4-SRC3 luciferase reporter, luminescence. inhibition, % at 3.6 µM. 360,000 tested, 0.17% active. AID 588352;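 active means inhibition above a per-campaign cutoff, the mean of all compounds plus 3 SD, cut at about 60% in these data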;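 further: 0% = DMSO-treated cells and 100% = gossypol-treated cells at 36 µM; higher means less SRC3-driven luciferase light from the GAL4 reporter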
NCOA2 inhibitor – human SRC2 (NCOA2) inhibition; HEK293 GAL4-SRC2 luciferase reporter, luminescence; inhibition, % at 9 µM; 370,000 tested, 0.17% active;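 active means inhibition above the mean inhibition of all tested compounds plus 3 SD, set per campaign, cut at about 52% in these data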;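 further: 0% = DMSO treated cells and 100% = cells given Gossypol at 36 µM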
SRC1 inh – inhibits human SRC1 coactivator; Q15788; HEK293 GAL4-SRC1 luciferase reporter, luminescence; inhibition, % at 3.6 µM; 360,000 tested, 0.12% active; AID 588354;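 active means inhibition above the campaign mean plus 3 SD, with each screening campaign given its own cutoff, cut at about 60% in these data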;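 further: 0% = DMSO treated cells and 100% = gossypol at 36 µM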
LRH-1 inv ag – NR5A2 inverse agonism in reporter assay; O00482; 360,000 tested, 0.13% active; HEK293T StAR-luciferase reporter, LRH-1 transfected, 24 h; AID 602396; inhibition, % at 3.6 µM;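 active means inhibition above the mean inhibition of all tested compounds plus 3 SD, cut at about 73% in these data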;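 further: 0% = DMSO wells and 100% = reporter-only cells lacking LRH-1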
Gal4-VP16 ctr – inhibits VP16 reporter, flagging COUP-TFII antagonist hits; AID 687007; HEK293 Gal4-VP16 luciferase reporter, luminescence; inhibition, % at 8.5 µM; 2,500 tested, 25% active; shares compounds with COUP-TFII inh; in the data active means inhibition above about 13%
COUP-TFII conf – COUP-TFII (NR2F2) inhibition, confirmation assay; shares compounds with COUP-TFII inh; HEK293 NGFI-A luciferase reporter, luminescence; inhibition, % at 8.5 µM; 2,500 tested, 45% active; AID 687008;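 active means mean inhibition over three repeats above a set limit taken from the earlier primary screen, cut at about 38% in these data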;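 further: 100% = cells given the luciferase reporter alone without the COUP-TF2 vector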
Starred values were filed as active, the others as inactive; . = not tested or not shown. Hits are enriched below; roughly 1.1% of the tested compounds scored in any of these assays.

SMILES	GalR3 antagonist	COUP-TFII inh	SRC3 inh	NCOA2 inhibitor	SRC1 inh	LRH-1 inv ag	Gal4-VP16 ctr	COUP-TFII conf
CCC(Sc1nc(=O)cc(N)n1-c1cccc(C)c1)C(=O)Nc1cc(C)on1 (stereo not drawn)	-12	43*	18	-2	11	15	-3	12
Cc1ccc(C(=O)c2cccc(N)c2)cc1C	-3	72*	32	80*	27	23	62*	41*
CCCC(CCC)=NNc1ccc(S(=O)(=O)Nc2ccccc2OC)cc1[N+](=O)[O-]	0	-10	15	9	-2	-6	.	.
CCOC(=O)c1c(C)[nH]c(C(=O)OCC(=O)Nc2cc(Cl)ccc2OC)c1C	-3	21	-8	5	-7	19	.	.
COc1ccc(-c2c(C)cc3oc(=O)cc(-c4ccccc4)c3c2C)cc1	-6	12	-11	0	-4	44	.	.
CCN(CC(=O)NCc1ccc(Cl)cc1)C(=O)c1cc(OC)cc(OC)c1	-7	53*	3	-7	-2	-16	-7	-2
CC(=O)c1ccc2c(c1)N(Cc1ccccc1Cl)C(=O)C(C)S2 (stereo not drawn)	-7	84*	-19	27	7	39	4	9
CCOC(=O)C1CCN(c2ncnc3c2[nH]c2cccc(OC)c23)CC1	-4	-5	3	-18	-6	-6	.	.
Cc1ccc2nc(NC(=O)CSCC(=O)OCC(=O)c3ccccc3)sc2c1	-6	77*	55	73*	30	53	79*	59*
Cc1ccc(C)c(NC(=O)CN(C)C(=O)c2cccc(S(=O)(=O)N3CCCC3)c2)c1	1	8	23	17	10	13	.	.
CC[C@H](C)[C@@H]1NC(=O)[C@@H](CC(C)C)NC(=O)[C@H](C(C)C)NC(=O)[C@H]2CSSC[C@H](NC1=O)C(=O)N2	-2	106*	95*	94*	96*	103*	96*	112*
COC(=O)C1CN(Cc2cn(Cc3ccc(Cl)cc3)nn2)CCS(=O)(=O)N1Cc1ccc(Cl)cc1 (stereo not drawn)	.	38*	.	15	.	.	-4	3
C#CCN(C)S(=O)(=O)c1ccc(N2CCCC2)cc1Br	.	-8	.	18	.	.	.	.
O=S1(=O)c2ccc(N3CCSCC3)cc2Oc2ccccc2CN1Cc1cn(Cc2ccc(Cl)cc2)nn1	.	16	.	-24	.	.	.	.
OC[C@@H]1CN(Cc2ccc(-c3ccccc3)cc2)C[C@H](n2cnc3c(NCc4ccc(F)cc4)ncnc32)O1	-9	75*	7	45	8	29	2	54*
CC1=CC(=O)C(C2CCCCC2)=C/C1=N\OS(=O)(=O)c1ccccc1	.	48*	.	.	.	.	-3	-13
COc1ccc(CCC(=O)OCC(=O)Nc2sccc2C(N)=O)cc1	-5	14	-15	-10	-18	1	.	.
CCC(=O)Nc1cc2nn(-c3ccc(OC)cc3)nc2cc1C	-1	-52	-105	-65	-103	-77	.	.
CC(C)(C)N(Cc1cn(Cc2ccccc2)nn1)S(=O)(=O)c1ccc(F)cc1Br	.	3	.	-13	.	.	.	.
COc1ccc(NC(=S)N/C(=N/CS(=O)(=O)c2ccccc2)c2ccccc2)cc1	-2	-62	-40	-37	-64	-96	.	.
COc1ccc(OC)c(-c2nnc3n2N=C(c2ccc(OC)c(OC4CCCC4)c2)CS3)c1	1	-28	8	25	16	24	.	.
C#CCN1CC(COc2ccccc2)Oc2cccc(Oc3ccc(SC)c(C)c3)c2S1(=O)=O (stereo not drawn)	-6	-4	.	9	.	.	.	.
Cc1ccc(NC(=O)/C=C/c2ccco2)cc1S(=O)(=O)N1CCCCCC1	-7	50*	23	21	-9	-14	0	31
CCN1C=CC(=C2C(=O)c3ccccc3C2=O)C=C1	-2	70*	30	65*	20	0	31*	37
S=C(NCCCc1cnc[nH]1)NCCCN(Cc1ccc(Cl)cc1)c1ccc(Br)cn1	-3	38*	61	45	6	94*	10	-2
SMILES	GalR3 antagonist	COUP-TFII inh	SRC3 inh	NCOA2 inhibitor	SRC1 inh	LRH-1 inv ag	Gal4-VP16 ctr	COUP-TFII conf
COc1ccc(C(C)=O)cc1Cn1c(C)c(C(=O)NCc2ccc(C(F)(F)F)cc2)sc1=O	0	-6	14	-17	-20	-7	.	.
COc1ccc(OC)c(CC(=O)Nc2ccc3c(c2)c(=O)n(C)n3Cc2cccc(C(F)(F)F)c2)c1	-6	83*	2	58*	2	-7	-9	5
COc1ccccc1/C=N\NC(=O)c1c(C)nc2ccc(Cl)cn12	-6	1	2	-5	-6	7	.	.
CN1CCN(c2ccc(-c3ccc4ccccc4n3)cc2)CC1	-8	90*	80*	76*	79*	74*	52*	90*
O=C(CCl)Nc1ccc(C(=O)NCC2COc3ccccc3O2)cc1 (stereo not drawn)	.	40*	.	44	.	.	67*	25
Nc1cc(=O)[nH]c(SCc2ccc(Cl)cc2Cl)n1	3	48*	13	-13	17	29	16*	34
Cc1ccc(S(=O)(=O)n2ccc3c(OCCOCCNCc4ccc(F)cc4)cccc32)cc1	-9	43*	-12	6	4	9	0	8
Cc1ccc(OCc2nnc(SCC(=O)Nc3ccc4c(c3)OCO4)n2Cc2ccco2)cc1	.	14	.	0	.	.	.	.
COc1ccc([C@@]23Oc4cc(OC)cc(OC)c4[C@]2(O)[C@H](O)[C@H](C(=O)N(C)C)[C@H]3c2ccccc2)cc1	2	87*	89*	72*	90*	100*	20*	74*
C=CCn1c(SCC(=O)c2ccc(-c3ccccc3)cc2)nnc1-c1ccc(OC)cc1	.	7	.	13	.	.	.	.
CC(=O)c1c(C)[nH]c(C(=O)OCC(=O)Nc2ccc(Cl)cc2[N+](=O)[O-])c1C	71*	63*	36	32	20	44	5	60*
COc1ccc(/C=C2/SC(=S)N(CCCC(=O)Nc3ccccc3C(=O)O)C2=O)cc1	-9	52*	35	66*	36	23	43*	30
Cc1ccccc1CN1CCCCC(NC(=O)c2cccc(F)c2)C1=O (stereo not drawn)	.	5	.	-23	.	.	.	.
Cc1c(C(C)c2ccccc2O)c2ccccc2n1C (stereo not drawn)	.	3	.	0	.	.	.	.
Cn1c(SCC(=O)NCCc2ccccc2)ncc(C(=O)Nc2ccccc2)c1=O	-4	54*	8	14	2	28	4	1
CCCCc1c(-c2ccccc2OC)ncn1Cc1cccc(F)c1F	-6	14	.	10	.	.	.	.
COC[C@H]1O[C@]2(c3ccccc3)CO[C@H]1[C@@H](/C=C/c1ccccc1)C2	.	4	.	6	.	.	.	.
N#Cc1ccc(-c2ccc(OCC(=O)Nc3cccnc3)cc2)cc1	8	47*	-8	53*	-15	37	-4	23
